From PubChem BioAssay AID651567 (National Center for Advancing Translational Sciences (NCATS), 2012)
Among all 1,200 compounds or so, about 10 (0.8%) were called active. Another 4% or so got no clear call; they are omitted. Calls come from the whole dose curve; as a rule, active = well fitted inhibition curve with a large enough effect; inconclusive = small, poorly fitted or top-dose-only effect; inactive = no such curve, though single readings can be large or run the other way. The entries come from a sample that favours actives as a whole.

Experiment: qHTS Assay to Find Inhibitors of Chronic Active B-Cell Receptor Signaling: Hit Validation in OCI-Ly3 Assay
Details: OCI-Ly3 IkB-luciferase reporter, Chroma-Glo luminescence, 4 h; series mostly up to 46.1 µM; activity change, negative = inhibition: at the top concentration
Excerpt: Diffuse large B-cell lymphoma (DLBCL) is the most common category of non-Hodgkin lymphoma, with ~20,000 new cases per year in the United States. DLBCL should be regarded as a collection of different neoplasms. Microarray gene expression analysis has defined two principal types of DLBCL, named for their similarity to normal B cell stages or activation states: a germinal center B-cell (GCB) type, and an activated B-cell (ABC) type. In ABC-DLBCL, a constitutive high-level activity of the NF-kappaB family of transcription factors has been observed (1) and NF-kappaB target genes are more highly expressed in ABC primary tumors than in GCB tumors. Functional studies have shown a constitutive high-level activity of the IkappaB (inhibitor of kappa-B) kinase (IKK) complex. […] Further analysis of DLBCL primary tumors for NF-kappaB target gene expression imply that although CARD11 is required for constitutive IKK activity in all ABC-DLBCL lines, mutations in CARD11 may be the root cause of IKK activation only in lines or tumors with such mutations. In other words, CARD11 mutations may explain NF-kappaB activation in only 10% of ABC-DLBCL cases. […] This process has been termed 'chronic active BCR signaling' (CABS). The goal of this screen is to find small-molecule inhibitors of the CABS pathway found in ABC-DLBCL lines using a cell-based assay that measures IkappaBalpa stability, which has already been extensively validated in the OCI-Ly3 line (PubChem AID:445; REF: 4). […] Hits from the primary screen were tested in this selectivity secondary assay. NIH Molecular Libraries Probe Production Network [MLPCN] NIH Chemical Genomics Center [NCGC] MLPCN Grant: R03 DA031086 PI Name: Dr. R. Eric Davis
Cells were seeded in 1536-well plates at 5000 cells/3ul in IMDM medium containing 0.5% FBS, w/o phenol red, L-glutamine, 25 mM HEPES, 3 mg/ml sodium bicarbonate. After centrifugation for 1 min. at 1000 rpm, 23 nl of compounds or DMSO were delivered to each well using a pin tool. Then 1ul 80ng/ml doxycycline was dispensed into white solid 1536-well plates and the plates were incubated at 37C/5% C02 in a cell incubator for 4 hrs. Then 4 ul Chroma-Glo luminescent substrate mix (Promega) was added to each well. The plate was incubated at R.T. for 10-15 min. The plates were measured on a ViewLux plate reader for green luminescence (540/20 nm filter) and red luminescence (618/8 nm filter). The green and red luminescent signals were corrected for red and green luminescence filter overlap using previously determined filter calibration constants (determined using the procedure outlined in the Promega Technical Manual). The %Activity was determined from the ratio of corrected green/red luminescent values. Green luminescent and ratio %Activity was determined by normalizing to the difference in signal between basal cells (0% Activity) and cells incubated with 10 uM of the proteasome inhibitor MG-132 (100% Activity). Red luminescent %Activity was normalized to the difference between red luminesence in basal cells (0%Activity) and zero luminescence (-100% Activity). Concentration-response curves were fitted to the signals arising from the green luminescence (I-kappa-B-alpha-luciferase fusion; IkB-luc) and the red luminescence (unfused luciferase; luc) as well as the calculated ratio. The concentration-effect curves were then classified based on curve quality (r2), response magnitude and degree of measured activity. Compounds were then categorized based on their concentration-response curves for all three datasets (Ikb-luc, luc and ratio).
% is set by controls: 0 for no effect and ±100 for the full control effect; potency is the fitted concentration of half-maximal effect.

Activity change, negative = inhibition, inactive:
COc1ccc(OC)c(-c2cc(C(=O)Nc3c(C)nn(Cc4ccccc4)c3C)no2)c1 -2.57%
O=C(Nc1ccc([N+](=O)[O-])cc1)Nc1ccon1 -2.62%
COC(=O)C1C(O)=C(C=Nc2cccc3ccccc23)C(=O)CC1(C)C (stereo not drawn) -0.573%
CC1=Nc2ccccc2/C1=C\c1sc(Nc2ccc(C)cc2)nc1O -20.5%
COc1ccc(/C=N/Nc2nccnc2Cl)c(OC)c1 -14.9%
CCOc1c(OC)cccc1C1CC(=O)Nc2cc(OC)c(OC)cc21 (stereo not drawn) -0.312%
CCCSc1nc(C)c(C(C)=O)cc1C#N -0.455%
CCOc1ccc(C(=O)c2cc([N+](=O)[O-])ccc2N2CCOCC2)cc1 -3.09%
COc1cc(OC)c(OC)cc1/C=C1\CCC/C(=C\c2cc(OC)c(OC)cc2OC)C1=O -10.7%
CCc1ccc(CCC(=O)Nc2sc3c(c2C#N)CCCC3)o1 -1.9%
COCCN(Cc1cc2cc(C)cc(C)c2nc1Cl)C(=O)Nc1ccccc1 -1.1%
Nc1ccc(C(=O)n2c3ccccc3c3ccccc32)cc1 -4.18%
Cc1cc(C)c(C#N)c(SCc2c(F)cccc2[N+](=O)[O-])n1 -2.3%
COc1ccccc1-c1cc(C(=O)NCCc2ccccc2)no1 -4.78%
CCOC(=S)SCC(=O)Nc1nc(-c2ccc(Br)cc2)cs1 -1.99%
CCN(CC)S(=O)(=O)c1ccc2c(c1)c(=O)c(C(=O)NCCc1ccc(OC)c(OC)c1)cn2C -0.826%
O=C(/C=C/c1ccccc1Cl)c1cccnc1 -0.735%
O=C(/C=C/c1cccc(Cl)c1)c1nc2ccccc2[nH]1 0.678%
COc1ccccc1-n1cnc2cc(NCc3cccs3)ccc21 40.4%
Cc1c(CCC(=O)N[C@@H](CCCNC(N)=O)C(=O)O)c(=O)oc2cc3oc4c(c3cc12)CCCC4 -0.014%
CC(/C=N/NC(=O)c1cc(-c2ccc(Cl)cc2)nc2ccccc12)=C\c1ccco1 -1.82%
CCOc1ccc(N(CC(=O)Nc2ccccc2OC)S(=O)(=O)c2ccccc2)cc1 -3.72%
Cc1ccc(Nc2nc(-c3c(C)nc4ccccn34)cs2)cc1 -3.78%
C=CCn1c(SCC(=O)NCCO)nc2sc(C)c(C)c2c1=O -0.853%
Cc1ccc(-c2cc(C(=O)N/N=C/c3c(C)nn(-c4ccccc4)c3C)[nH]n2)cc1 -14.7%
Cc1ccc2c(c1)C(=O)C(=O)N2CCOc1ccccc1 -2.23%
CCCCOc1ccc(Br)cc1/C(C)=N/NC1=NCCN1 -0.15%
CCOC(=O)CSc1nc(C)c2cccc(C)c2n1 0.225%
CCOc1ccc(Nc2cc(C)nc(-n3nc(C)cc3C)n2)cc1 -3.94%
Clc1cncc(Cl)c1N/N=C/c1ccncc1 -4.45%
COc1cc2c(cc1OC)C(c1cc3cc(OC)c(OC)cc3[nH]c1=O)N(C(=O)C1CC1)CC2 (stereo not drawn) -0.249%
Cc1cccc(Cn2cc(/C=C/[N+](=O)[O-])c3ccccc32)c1 -2.08%
CC1=CC(C)(C)N(S(=O)(=O)c2ccc(C)cc2)c2ccccc21 -3.65%
Nc1nc(SCc2nc(-c3ccccc3)no2)[nH]c(=O)c1-c1ccccc1 -0.0938%
COc1cccc(-c2nnc(Nc3nc4c(F)cccc4s3)o2)c1 37.5%
COc1cc(C(=O)Nc2nc(C)c(Cc3ccc4c(c3)OCO4)s2)cc(OC)c1OC -6.45%
O=C(N/N=C/c1cccs1)c1cc(-c2ccncc2)nc2ccccc12 -3.1%
COc1ccc2[nH]c3c(c2c1)CCN1C(=O)C(CC(=O)NCC24CC5CC(CC(C5)C2)C4)C[C@H](C(=O)N2CCCCC2)[C@@]31C (stereo partly drawn) -2.31%
COc1ccc(C(=O)c2ccc(N(C)C)cc2)c2ccccc12 -4.15%
COC(=O)C1C(O)=C(C=Nc2ccccc2)C(=O)CC1(C)C (stereo not drawn) 0.611%
COc1ccc(Nc2nc(-c3c(C)nc4ncccn34)cs2)cc1 -6.49%
S=c1nc2ccccc2c2nc(-c3ccccc3Br)[nH]n12 83.2%
CCCN1C(=O)C(=O)c2cc(Cl)ccc21 -8.1%
Cc1noc(C)c1CSc1nc2[nH]ncc2c(=O)n1-c1ccccc1 -5.84%
O=C(/C=C/c1ccccc1)c1ccc(NC2=NCCCS2)cc1 -4.98%
O=[N+]([O-])c1cccnc1SCc1c(F)cccc1Cl -1.19%
Cc1ccc(/C=N/NC(=O)c2n[nH]c3c2CCCC3)cc1 -1.46%
Nc1ncnc2c1ncn2C1OC(C(=O)NC2CC2)C(O)C1O (stereo not drawn) -1.22%
COc1ccc(C(=O)/C=C/c2ccc(O)cc2)c2c1CC(O)C(C)(C)O2 (stereo not drawn) -0.966%
Oc1[nH]c2c(Cl)cc(Cl)cc2c1N=NC(=S)NCC1CCCO1 (stereo not drawn) -26.5%
Cc1nc(NC(=S)Nc2ccccc2)sc1C 31.6%
COc1ccccc1NC(=O)Cn1nnc(C(=O)NCc2cccs2)c1N -0.743%

Potency, active:
Cn1c(O)c(N=NC(=S)Nc2ccccc2F)c2cc(S(=O)(=O)N3CCOCC3)ccc21 3.66 µM
